Data: PubChem BioAssay (NCI)
About 79,000 compounds went through this panel and 15% of them were active in at least one assay; those are over-represented in the sample as a whole. Values without a mark were called inactive. Active and inactive are the calls of the source. Cut-off read from the data, not from the text of the source: active = growth inhibition above about 70%; inactive = the rest.

Legend:
[1] = NCI Yeast Anticancer Drug Screen. Data for the rad52 strain (AID 147);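 note: 0% = growth of vehicle-treated control cultures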; details: S. cerevisiae rad52 mutant growth inhibition, hits give high values
Summary of the method: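 Growth of repair-deficient yeast cells was compared between compound-treated and vehicle-treated cultures to give percent inhibition.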

[2] = NCI Yeast Anticancer Drug Screen. Data for the wt1 strain (AID 149);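 note: 0% = growth of vehicle-treated wt1 cultures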; details: S. cerevisiae wt1 strain (SPY 50644) growth inhibition, hits give high values
Summary of the method: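 Growth inhibition read against vehicle controls after compound exposure of the wt1 yeast strain.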

[3] = NCI Yeast Anticancer Drug Screen. Data for the rad50 strain (AID 155);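 note: 0% = growth of vehicle-only cultures of the same strain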; details: S. cerevisiae rad50 strain growth inhibition, hits give high values
Summary of the method: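 Readout: growth inhibition relative to vehicle-treated cultures. Compound exposure was carried out in a genetically defined yeast strain deficient in DNA damage repair.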

[4] = NCI Yeast Anticancer Drug Screen. Data for the mec2-1 strain (AID 157); details: S. cerevisiae mec2-1 strain, hits give high values
Summary of the method: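 Compounds were applied to mec2-1 yeast cells. Their growth was then compared with that of vehicle-treated cultures to give growth inhibition.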

[5] = NCI Yeast Anticancer Drug Screen. Data for the rad14 strain (AID 159);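 note: 0% = growth of vehicle-treated control cultures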; details: S. cerevisiae rad14 strain growth inhibition, hits give high values
Summary of the method: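 Growth inhibition vs vehicle controls; genetically altered yeast strain (DNA damage repair defect) treated with test compounds.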

[6] = NCI Yeast Anticancer Drug Screen. Data for the CLN2oe strain (AID 163);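 note: 0% = growth of vehicle-only control cultures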; details: S. cerevisiae CLN2oe strain, hits give high values
Summary of the method: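 Cells of an engineered yeast line with disturbed cell-cycle regulation are treated with compound. Inhibition of growth is then calculated relative to the vehicle-treated reference.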

[7] = NCI Yeast Anticancer Drug Screen. Data for the cln2 rad14 strain (AID 165);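 note: 0% = growth equal to vehicle treated cultures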; details: S. cerevisiae cln2 rad14 strain, hits give high values
Summary of the method: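 Strain: cln2 rad14 yeast, altered in cell cycle control and DNA damage repair. Read-out: growth inhibition vs vehicle.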

[8] = NCI Yeast Anticancer Drug Screen. Data for the bub3 strain (AID 167); details: S. cerevisiae bub3 mutant strain, hits give high values
Summary of the method: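 Readout: yeast growth inhibition, expressed relative to vehicle-only wells. The test organism is a mutant strain from a panel with lesions in DNA repair or checkpoint genes.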

[9] = NCI Yeast Anticancer Drug Screen. Data for the wt2 strain (AID 169);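 note: 0% = growth of vehicle-treated yeast cultures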; details: S. cerevisiae wt2 strain growth inhibition, hits give high values
Summary of the method: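 Growth of compound-treated yeast is measured and expressed as inhibition relative to vehicle-only controls.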

[10] = NCI Yeast Anticancer Drug Screen. Data for the sgs1 strain (AID 173);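 note: 0% = growth of vehicle-only control cultures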; details: S. cerevisiae sgs1 mutant, hits give high values
Summary of the method: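 Strain with an altered DNA repair or cell cycle pathway exposed to compound. Growth then measured. Value = inhibition versus vehicle control.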

[11] = NCI Yeast Anticancer Drug Screen. Data for the mlh1 rad18 strain (AID 175); details: S. cerevisiae mlh1 rad18 strain growth inhibition, hits give high values
Summary of the method: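 A repair-deficient yeast strain is exposed to test compound, and growth is scored relative to vehicle-treated controls.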

[12] = NCI Yeast Anticancer Drug Screen. Data for the rad18 strain (AID 177); details: S. cerevisiae rad18 mutant growth inhibition, hits give high values
Summary of the method: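 DNA-repair-defective yeast; compound treatment; growth inhibition scored against vehicle.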

[13] = NCI Yeast Anticancer Drug Screen. Data for the rad50EPP+ strain (AID 151);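 note: 0% = growth of vehicle-treated control cultures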; details: S. cerevisiae rad50 mutant strain, hits give high values
Summary of the method: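 Measured: growth inhibition of rad50EPP+ yeast. Reference: vehicle-treated controls. Screen uses strains with defined genetic alterations in DNA damage repair or cell cycle control.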

[14] = NCI Yeast Anticancer Drug Screen. Data for the sgs1 mgt1 strain (AID 161);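 note: 0% = growth of cultures given vehicle only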; details: S. cerevisiae sgs1 mgt1 strain, hits give high values
Summary of the method: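 This yeast growth screen uses a strain with defined DNA-repair lesions; compound-treated growth is compared with vehicle-treated growth.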

[15] = NCI Yeast Anticancer Drug Screen. Data for the mlh1 strain (AID 171);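 note: 0% = growth of vehicle-treated control cultures of the same strain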; details: S. cerevisiae mlh1 strain growth inhibition, hits give high values
Summary of the method: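 Test agents were incubated with yeast bearing a defined DNA damage repair or cell cycle control alteration; values are growth inhibition normalised to vehicle-treated cultures.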

[16] = at 5.0 µM (retest, dose inferred, filed as 0.5)
[17] = at 50.0 µM (retest, dose inferred, filed as 5.0)

Compound: CC(=O)OCC1OC(O[C@H]2C=C[C@@H](C(=O)OCc3ccccc3)n3c(=O)n(-c4ccccc4)c(=O)n32)C(OC(C)=O)C(OC(C)=O)C1OC(C)=O (stereo partly drawn)
- growth inhibition ([1]; at 1.2 µM): 22%
- growth inhibition ([1]; at 3.7 µM): 24%
- growth inhibition ([1]; at 11.0 µM): 14%
- growth inhibition ([1]; at 33.0 µM): 63%
- growth inhibition ([1]; at 100.0 µM): 77% (active)
- growth inhibition ([2]; at 1.2 µM): -11%
- growth inhibition ([2]; at 3.7 µM): 2%
- growth inhibition ([2]; at 11.0 µM): -3%
- growth inhibition ([2]; at 33.0 µM): 21%
- growth inhibition ([2]; at 100.0 µM): 29%
- growth inhibition ([3]; at 1.2 µM): -14%
- growth inhibition ([3]; at 3.7 µM): 10%
- growth inhibition [3, 16]: 39%
- growth inhibition ([3]; at 11.0 µM): 0%
- growth inhibition ([3]; at 33.0 µM): 50%
- growth inhibition [3, 17]: 72% (active)
- growth inhibition ([3]; at 50.0 µM): 59%
- growth inhibition ([3]; at 100.0 µM): 67%
- growth inhibition ([4]; at 1.2 µM): 2%
- growth inhibition ([4]; at 3.7 µM): 9%
- growth inhibition [4, 16]: 23%
- growth inhibition ([4]; at 11.0 µM): -8%
- growth inhibition ([4]; at 33.0 µM): 36%
- growth inhibition [4, 17]: 71% (active)
- growth inhibition ([4]; at 50.0 µM): 57%
- growth inhibition ([4]; at 100.0 µM): 59%
- growth inhibition ([5]; at 1.2 µM): -15%
- growth inhibition ([5]; at 3.7 µM): 8%
- growth inhibition ([5]; at 11.0 µM): -8%
- growth inhibition ([5]; at 33.0 µM): 8%
- growth inhibition ([5]; at 100.0 µM): 20%
- growth inhibition ([6]; at 1.2 µM): 10%
- growth inhibition ([6]; at 3.7 µM): 22%
- growth inhibition ([6]; at 11.0 µM): 24%
- growth inhibition ([6]; at 33.0 µM): 58%
- growth inhibition ([6]; at 100.0 µM): 82% (active)
- growth inhibition [7, 16]: 13%
- growth inhibition [7, 17]: 33%
- growth inhibition ([7]; at 50.0 µM): 53.6%
- growth inhibition ([8]; at 1.2 µM): -30%
- growth inhibition ([8]; at 3.7 µM): -18%
- growth inhibition [8, 16]: 28%
- growth inhibition ([8]; at 11.0 µM): -27%
- growth inhibition ([8]; at 33.0 µM): 24%
- growth inhibition [8, 17]: 80% (active)
- growth inhibition ([8]; at 50.0 µM): 75.1% (active)
- growth inhibition ([8]; at 100.0 µM): 76% (active)
- growth inhibition ([9]; at 1.2 µM): -36%
- growth inhibition ([9]; at 3.7 µM): -18%
- growth inhibition ([9]; at 11.0 µM): 19%
- growth inhibition ([9]; at 33.0 µM): 98% (active)
- growth inhibition ([9]; at 100.0 µM): 97% (active)
- growth inhibition ([10]; at 1.2 µM): -9%
- growth inhibition ([10]; at 3.7 µM): -15%
- growth inhibition ([10]; at 11.0 µM): -8%
- growth inhibition ([10]; at 33.0 µM): 50%
- growth inhibition ([10]; at 100.0 µM): 77% (active)
- growth inhibition [11, 16]: 70% (active)
- growth inhibition [11, 17]: 93% (active)
- growth inhibition ([11]; at 50.0 µM): 28.9%
- growth inhibition ([12]; at 1.2 µM): -6%
- growth inhibition ([12]; at 3.7 µM): 3%
- growth inhibition ([12]; at 11.0 µM): 7%
- growth inhibition ([12]; at 33.0 µM): 59%
- growth inhibition ([12]; at 100.0 µM): 76% (active)

Compound: CC1(C)C(C=O)=CCC1CC(N)=O (stereo not drawn)
- growth inhibition ([2]; at 1.2 µM): -1%
- growth inhibition ([2]; at 3.7 µM): 0%
- growth inhibition ([2]; at 11.0 µM): 2%
- growth inhibition ([2]; at 33.0 µM): 3%
- growth inhibition ([2]; at 100.0 µM): 29%
- growth inhibition ([13]; at 1.2 µM): 1%
- growth inhibition ([13]; at 3.7 µM): -2%
- growth inhibition ([13]; at 11.0 µM): 0%
- growth inhibition ([13]; at 33.0 µM): 20%
- growth inhibition ([13]; at 100.0 µM): 93% (active)
- growth inhibition ([3]; at 1.2 µM): -1%
- growth inhibition ([3]; at 3.7 µM): -1%
- growth inhibition [3, 16]: -2%
- growth inhibition ([3]; at 11.0 µM): -1%
- growth inhibition ([3]; at 33.0 µM): 1%
- growth inhibition [3, 17]: 43%
- growth inhibition ([3]; at 50.0 µM): 98.5% (active)
- growth inhibition ([3]; at 100.0 µM): 40%
- growth inhibition ([4]; at 1.2 µM): 0%
- growth inhibition ([4]; at 3.7 µM): 2%
- growth inhibition [4, 16]: 4%
- growth inhibition ([4]; at 11.0 µM): 1%
- growth inhibition ([4]; at 33.0 µM): 7%
- growth inhibition [4, 17]: 39%
- growth inhibition ([4]; at 50.0 µM): 98% (active)
- growth inhibition ([4]; at 100.0 µM): 96% (active)
- growth inhibition ([5]; at 1.2 µM): -3%
- growth inhibition ([5]; at 3.7 µM): -2%
- growth inhibition ([5]; at 11.0 µM): -3%
- growth inhibition ([5]; at 33.0 µM): 6%
- growth inhibition ([5]; at 100.0 µM): 99% (active)
- growth inhibition [14, 16]: -3%
- growth inhibition [14, 17]: -2%
- growth inhibition ([14]; at 50.0 µM): 87.3% (active)
- growth inhibition ([6]; at 1.2 µM): -5%
- growth inhibition ([6]; at 3.7 µM): -2%
- growth inhibition ([6]; at 11.0 µM): -1%
- growth inhibition ([6]; at 33.0 µM): -2%
- growth inhibition ([6]; at 100.0 µM): 12%
- growth inhibition [7, 16]: -3%
- growth inhibition [7, 17]: 4%
- growth inhibition ([7]; at 50.0 µM): 38.4%
- growth inhibition ([8]; at 1.2 µM): -3%
- growth inhibition ([8]; at 3.7 µM): -7%
- growth inhibition [8, 16]: -19%
- growth inhibition ([8]; at 11.0 µM): -2%
- growth inhibition ([8]; at 33.0 µM): -5%
- growth inhibition [8, 17]: -8%
- growth inhibition ([8]; at 50.0 µM): 99.2% (active)
- growth inhibition ([8]; at 100.0 µM): 93% (active)
- growth inhibition ([9]; at 1.2 µM): -1%
- growth inhibition ([9]; at 3.7 µM): 1%
- growth inhibition ([9]; at 11.0 µM): 4%
- growth inhibition ([9]; at 33.0 µM): 9%
- growth inhibition ([9]; at 100.0 µM): 83% (active)
- growth inhibition ([15]; at 1.2 µM): 2%
- growth inhibition ([15]; at 3.7 µM): 0%
- growth inhibition ([15]; at 11.0 µM): 4%
- growth inhibition ([15]; at 33.0 µM): 9%
- growth inhibition ([15]; at 100.0 µM): 96% (active)
- growth inhibition ([10]; at 1.2 µM): -1%
- growth inhibition ([10]; at 3.7 µM): 4%
- growth inhibition ([10]; at 11.0 µM): 6%
- growth inhibition ([10]; at 33.0 µM): 23%
- growth inhibition ([10]; at 100.0 µM): 99% (active)
- growth inhibition [11, 16]: -6%
- growth inhibition [11, 17]: 71% (active)
- growth inhibition ([11]; at 50.0 µM): 88.7% (active)
- growth inhibition ([12]; at 1.2 µM): 0%
- growth inhibition ([12]; at 3.7 µM): 0%
- growth inhibition ([12]; at 11.0 µM): 22%
- growth inhibition ([12]; at 33.0 µM): 6%
- growth inhibition ([12]; at 100.0 µM): 54%
